From PubChem
WRN inhibitor: qHTS for Inhibitors of WRN Helicase. Potency, µM (series often up to 114 µM), most hits filed as inhibitors. WRN helicase unwinding, fluorescent forked duplex, kinetic. 360,000 compounds, 0.46% hits. Bifunctional 3'-5' exonuclease/ATP-dependent helicase WRN (Homo sapiens), Q14191; also: nearly all actives have a fitted effect of over 55% in size
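Screening of the MLSMR collection measured strand separation of a quenched forked DNA duplex (100 nM) by 20 nM WRN with 2 mM ATP, all final. Compounds were preincubated with enzyme 15 min at room temperature.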
Pol eta inh-1: qHTS for Inhibitors of Polymerase Eta; recombinant Pol eta, fluorescent DNA replication assay; DNA polymerase eta (Homo sapiens), Q9Y253; Potency, µM (series often up to 114 µM), hits mostly inhibitors; 390,000 compounds, 1.2% hits; AID 588591, 2011
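Fluorescent replication assay: 50 nM final substrate added after a 15 min room-temperature compound preincubation with 10 nM enzyme. Signal taken at 0 min and again at 10 min.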
POLI inh: qHTS for Inhibitors of Polymerase Iota; 390,000 compounds, 1% hits; Pol iota fluorescent replication assay, 10 min; Potency, µM (top dose mostly 115 µM), hits mostly inhibitors; DNA polymerase iota (Homo sapiens), Q9UNA4
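Pol iota at 10 nM preincubated 15 min with compounds at room temperature; reaction started with fluorescent substrate, 50 nM final. Fluorescence read kinetically at 0 and 10 min; buffer-only wells as negative control.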
PI5P4K alpha inh: qHTS for Inhibitors of phosphatidylinositol 5-phosphate 4-kinase (PI5P4K); Phosphatidylinositol 5-phosphate 4-kinase type-2 alpha (Homo sapiens), P48426; PI5P4Kalpha enzyme, ADP-Glo luminescence, 60 min; hits give low values; max response, %; 330,000 compounds, 1.2% hits; AID 652105, 2013; active = max response of -50% or lower; inconclusive = between -30% and -50%; inactive = -30% or higher; also: value at the top dose of about 77 µM
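ADP-Glo luminescence end-point after a 60 min room-temperature kinase reaction. PI5P4Kalpha and substrate in HEPES pH 7.4 buffer with EGTA, 0.1% CHAPS and 5% DMSO; ATP at 5 microM final.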
Pol kappa inh-1: qHTS for Inhibitors of Polymerase Kappa; DNA polymerase kappa (Homo sapiens), Q9UBT6; purified Pol kappa, fluorescent DNA synthesis assay, 10 min; Potency, µM (series often up to 107 µM), usual class: inhibitors; 400,000 compounds, 0.53% hits; AID 588579, 2011
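Readout: fluorescence, taken kinetically at 0 and 10 min. Conditions: 10 nM Pol kappa, 15 min RT compound preincubation, 50 nM substrate final. Controls: enzyme-free buffer wells.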
Pol beta inh-1: qHTS Assay for Inhibitors of DNA Polymerase Beta; Potency, µM (series often up to 114 µM), actives largely listed as inhibitors; 340,000 compounds, 1.3% hits; Pol beta primer extension/strand displacement, fluorescence kinetic
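Values derive from four-parameter Hill fits of normalized kinetic data: reads at 0 and 10 min following addition of 50 nM substrate to 10 nM Pol beta preincubated 15 min with compound.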
Pol beta inh-2: Inhibitors of DNA Polymerase Beta: Hit validation | shares compounds with Pol beta inh-1 | Pol beta primer extension/strand displacement, fluorescence kinetic | Potency, µM, actives largely listed as inhibitors | 250 compounds, 87% hits | AID 540280, 2011; calls by dose curve
Klenow inh: Inhibitors of DNA Polymerase Beta: Hit Validation in Klenow Fragment Assay. 250 tested, under 10 active. activity change, negative = inhibition, % at 57.1 µM. AID 540300, 2011. Klenow exo- polymerase counter-screen, fluorescent DNA substrate. shares compounds with Pol beta inh-1
HIV RT inh: Inhibitors of DNA Polymerase Beta: Hit Validation in HIV-RT Assay; 250 tested, under 10 active; shares compounds with Pol beta inh-1; AID 540301, 2011; activity % (negative = inhibition, positive = activation), % at 57.1 µM; HIV-1 RT polymerase activity, counter-screen
POLB valid: Inhibitors of DNA Polymerase Beta: Hit Validation in Radiolabeled Extension Assay. radiolabeled primer extension gel assay, phosphorimager. inhibition, % at 10 µM. shares compounds with Pol beta inh-1. 110 compounds, 91% hits;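 active = inhibition at 10 µM of 30% or more; inconclusive = no clear call, values can overlap the other calls; inactive = inhibition at 10 µM under 30%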
Pol iota confirm: qHTS for Inhibitors of Polymerase Iota: Confirmatory Assay for Cherry-picked Compounds | Pol iota primer extension, TAMRA/BHQ fluorescence | Potency, µM, actives largely listed as inhibitors | 1,500 compounds, 77% hits | shares compounds with Pol kappa inh-1
Pol kappa inh-2: qHTS for Inhibitors of Polymerase Kappa: Confirmatory Assay for Cherry-picked Compounds | 920 compounds, 76% hits | shares compounds with Pol eta inh-1 | Potency, µM, usual class: inhibitors | purified Pol-kappa, fluorescent strand-displacement substrate
Pol eta inh-2: qHTS for Inhibitors of Polymerase Eta: Confirmatory Assay for Cherry-picked Compounds. Potency, µM, usual class: inhibitors. shares compounds with Pol eta inh-1. AID 720502, 2013. Pol eta primer extension, TAMRA/BHQ fluorescence, 10 min. 2,600 compounds, 64% hits
Of the large screens only hits and unclear results are named; the others gave an inactive call (follow-up assays come after a bar, where shown). An excerpt weighted towards active compounds, which were near 2.8% of everything screened. Unless noted, calls follow the shape of the dose curve; as a rule, active = well fitted curve in the direction sought with a large enough effect; inconclusive = small, poorly fitted or top-dose-only effect, or another doubt; inactive = no such curve, though single readings can be large; an effect the other way counts as inactive or inconclusive.

N#CC(c1ccc(Cl)cc1)c1c(Cl)cc(-n2ncc(=O)[nH]c2=O)cc1Cl (stereo unspecified)	none (no result: WRN inhibitor, Pol eta inh-1, POLI inh, PI5P4K alpha inh, Pol beta inh-1)
CCOC(=O)CC(NS(=O)(=O)c1ccc2[nH]cc(C(=O)O)c(=O)c2c1)c1ccc(OCC)c(OC)c1 (stereo unspecified)	Pol eta inh-1 4µM, POLI inh 20µM, Pol kappa inh-1 50µM, Pol beta inh-1 3.5µM | Pol iota confirm 34 | Pol eta inh-2 27
COc1ccc(NC(=O)C2Cc3c(-c4cccc(C(N)=O)c4)ccnc3O2)cn1 (stereo unspecified)	none (no result: Pol eta inh-1, POLI inh, Pol kappa inh-1, Pol beta inh-1)
Cc1ccc(C)c(N(CC(=O)N2CCCC2)S(C)(=O)=O)c1	none
Cc1nc(C)c(C(=O)Nc2ncc([N+](=O)[O-])s2)o1	WRN inhibitor inconclusive, Pol eta inh-1 8.91µM, POLI inh 17.8µM, PI5P4K alpha inh inconclusive, Pol kappa inh-1 inconclusive, Pol beta inh-1 15.8µM | Pol beta inh-2 35.5 | Klenow inh inactive | HIV RT inh inactive | POLB valid 100.0 | Pol kappa inh-2 29.9 | Pol eta inh-2 inconclusive
COc1ccc(NS(=O)(=O)c2ccc(C(=O)N3CCC(C)CC3)cc2)cc1	none (no result: Pol beta inh-1)
